Among all 69,000 compounds or so, about 1,000 (1.4%) showed an effect of 50% or more. Only a selection was taken, and strong results are over-represented in it overall.

The test system of the assay is Leishmania donovani. Put plainly: Leishmania intramacrophage assay. More on the design: scale not given: in the data most compounds retested in dose-response had high values. It counts as functional, organism-based.

In the case of `Cc1cccc(CN2C(=O)CC[C@@H]3[C@H]2CCN3Cc2ccc(C)s2)n1.O=C(O)C(F)(F)F.O=C(O)C(F)(F)F`, the “Percent Effect” value (30 µM, 30.03 µM) is given as 7.01%.

Turning to `Cc1cc(C)cc(-n2ncc3c2CCCC3N)c1` (centres undefined), the “Percent Effect” value (30.3 µM, […]) is on record as 79.9%.

As to `Cc1ccc(-n2ncc3c2CCCC3N)cc1C` (centres undefined), under “30.3 µM, […]”, the “Percent Effect” value stood at 72.93%.

In the case of `CN(C)S(=O)(=O)NC1CCCc2c1cnn2-c1ccc(C(C)(C)C)cc1` (centres undefined), the “Percent Effect” value (30.3 µM, […]) is 27.24%.

`Cc1ccc(-n2ncc(C(=O)N(C)C3CCN(C)CC3)c2N)cc1C`: under “30.3 µM, […]”, the “Percent Effect” value was 14.5%.

Take `CC(C)(C)c1ccc(-n2ncc3c2CCCC3N)cc1` (centres undefined): for the setting “30.3 µM, […]”, the “Percent Effect” value is 27.02%.

As for `NC1CCCc2c1cnn2-c1cc(F)cc(F)c1` (centres undefined), the “Percent Effect” value (30.3 µM, […]) is -4.914%.

Consider `O=C(O)C(F)(F)F.c1cnc(NCc2nnn3c2CN(Cc2ccsc2)CCC3)nc1`, for which, under “30.3 µM, […]”, the “Percent Effect” value is -35.49%.

Regarding `Cc1ccc(OCCNc2cccc(C(=O)N3CCOCC3)c2)cc1`, the “Percent Effect” value (30.3 µM, […]) is 19.35%.

On to `CC(=O)NCc1cccc(-n2ccnc2-c2cccc(C(=O)O)c2)c1`, for which the “Percent Effect” value (30.3 µM, […]) is reported as -4.637%.

For the molecule `CC(C)C(NC(=O)c1ccccc1F)C(=O)Nc1cnn(C)c1` (centres undefined), for the setting “30.3 µM, […]”, the “Percent Effect” value turned out to be 14.78%.

For `Cc1ccc(-c2cc(C(=O)NCCN3CCCS3(=O)=O)[nH]n2)cc1`, the “Percent Effect” value (30 µM) was -10.89%.

Regarding `CC(C)c1nc(C2CCCN(C(=O)CCCn3ccnc3)C2)no1` (centres undefined), under “30 µM”, the “Percent Effect” value is listed as 30.47%.

Regarding `NC(=O)C1CCCN1C1CCN(C(=O)c2ccc3c(c2)OCO3)CC1` (centres undefined), the “Percent Effect” value (30.3 µM, […]) is recorded as 5.65%.

Turning to `COc1ccc(NCc2nc(=O)n(CCC(C)C)[nH]2)cc1`, the “Percent Effect” value (30 µM, 30.03 µM) was 11.21%.

As for `O=C(Cc1cccc(F)c1)NCCNCc1ccc2c(c1)CCO2`, the “Percent Effect” value (30 µM, 30.03 µM) amounted to 29.87%.

Take `O=c1[nH]c2nc(NC3CC3)ncc2c(=O)n1-c1ccc(F)cc1`: for the setting “30.3 µM, […]”, the “Percent Effect” value came out at 24.05%.

Regarding `O=c1[nH]c2nc(NCC3CCCO3)ncc2c(=O)n1-c1ccc(F)cc1` (centres undefined), for the setting “30.3 µM, […]”, the “Percent Effect” value is listed as 51.53%.

Turning to `O=c1[nH]c2nc(NCC3CCCO3)ncc2c(=O)n1-c1cccc(F)c1` (centres undefined), the “Percent Effect” value (30.3 µM, […]) is recorded as 20.13%.

For the molecule `O=C(c1cc(C2CCCCN2CCO)n[nH]1)N1CCOCC1.O=CO` (centres undefined), the “Percent Effect” value (30.3 µM, […]) is listed as -5.533%.

With `COCC(=O)N(Cc1cccc(C)c1)Cc1ccccc1OC`, the “Percent Effect” value (30.3 µM, […]) was determined as 40.9%.

In the case of `CN[C@@H](C)C(=O)N(Cc1cccc(C)c1)Cc1ccccc1OC`, the “Percent Effect” value (30.3 µM, […]) was determined as 82.29%.

As to `COc1ccccc1CN(Cc1cccc(C)c1)C(=O)[C@@H](N)CC(=O)O`, where the note is “30.3 µM, […]”, the “Percent Effect” value was 13.42%.

As for `CC1CN(C(=O)C2(c3cccc(F)c3)CCOCC2)CCO1` (centres undefined), under “30.3 µM, […]”, the “Percent Effect” value was determined as 18.33%.

`O=C(NCCCN1CCc2ccccc2C1)c1ccccc1Br`: the “Percent Effect” value (30 µM) is given as 36.73%.

For `Cc1ccccc1C(=O)NCCCN1CCc2ccccc2C1`, the “Percent Effect” value (30 µM) stood at 9.574%.

In the case of `O=C(NCCCN1CCc2ccccc2C1)c1ccccc1Cl`, the “Percent Effect” value (30 µM) came to 53%.

On to `N#Cc1ccc(OCC(O)CN2CCC(Cn3cccn3)CC2)cc1` (centres undefined), for which the “Percent Effect” value (30 µM) stood at 5.34%.

Regarding `O=C(O)C(F)(F)F.O=C(O)[C@]12CCCN(CC3CCOC3)C[C@H]1CN(c1ncccn1)C2` (some centres undefined), the “Percent Effect” value (30.3 µM, […]) was determined as 22.4%.

In the case of `Cc1cnc(N2C[C@@H]3CN(C4CCOC4)CCC[C@]3(C(=O)O)C2)nc1.O=C(O)C(F)(F)F` (some centres undefined), where the note is “30.3 µM, […]”, the “Percent Effect” value stood at 51.36%.

On to `O=C(O)C(F)(F)F.O=C(O)[C@]12CCCN(C3CCOC3)C[C@H]1CN(c1nncs1)C2` (some centres undefined), for which the “Percent Effect” value (30.3 µM, […]) is 23.22%.

On to `CC(C)(C)OC(=O)N1CCCC[C@H]1C(=O)NCc1nccs1`, for which, for the setting “30 µM, 30.03 µM”, the “Percent Effect” value came to 12.63%.

With `CCOC(=O)c1c(NC(=O)CN2CCN(C(C)=O)CC2)sc(C)c1C`, the “Percent Effect” value (30.3 µM, […]) is on record as 29.91%.

Take `CCc1c(C)sc(NC(=O)CN2CCN(CC)CC2)c1C(=O)OC`: where the note is “30 µM, 30.03 µM”, the “Percent Effect” value was 52.48%.

Regarding `CCc1c(C)sc(NC(=O)CN2CCOCC2)c1C(=O)OC`, where the note is “30.3 µM, […]”, the “Percent Effect” value is recorded as -39.48%.

`Cc1cc(NC(=O)CN2CCCC2c2c(C)nn(C)c2Cl)on1` (centres undefined): the “Percent Effect” value (30 µM) amounted to 24.03%.

As for `CCc1cc(CN(C)C(=O)c2cc(=O)[nH]c(=O)[nH]2)on1`, the “Percent Effect” value (30.3 µM, […]) turned out to be 53.82%.

`CCc1cc(CN(C)C(=O)c2cnon2)on1`: where the note is “30.3 µM, […]”, the “Percent Effect” value is 11.76%.

For `CCc1cc(CN(C)C(=O)c2cnn[nH]2)on1`, for the setting “30.3 µM, […]”, the “Percent Effect” value amounted to 12.71%.

On to `CCN1CCN(C(=O)c2cc(-c3cccs3)cs2)CC1`, for which, where the note is “30.3 µM, […]”, the “Percent Effect” value is reported as -1.143%.

Consider `Cc1ccc(Cl)cc1NC(=O)C1CSc2ncc(C)c(=O)n2C1` (centres undefined), for which the “Percent Effect” value (30.3 µM, […]) worked out at 17.12%.

As to `COc1cccc(CN(C)c2ncc(C(N)=O)cc2Cl)c1`, the “Percent Effect” value (30.3 µM, […]) is given as -8.015%.

For `Cc1ncc(C(=O)NCCNc2ncnc3sccc23)s1`, the “Percent Effect” value (30.3 µM, […]) amounted to 20.47%.

Turning to `CCc1ncc(C(=O)NCCNc2ncnc3sccc23)s1`, under “30.3 µM, […]”, the “Percent Effect” value stood at 26.76%.

As for `CCc1nc(C)c(C(=O)NCCNc2ncnc3sccc23)s1`, the “Percent Effect” value (30.3 µM, […]) came out at 59.68%.

With `CC1(C)CCC(C(=O)N2CCCO2)c2ccccc21` (centres undefined), the “Percent Effect” value (30.3 µM, […]) is 9.47%.

Take `CN(C)S(=O)(=O)N1CCC(c2c(C(N)=O)sc3ccccc23)C1` (centres undefined): for the setting “30.3 µM, […]”, the “Percent Effect” value amounted to 31.42%.

For `NC(=O)Nc1cccc(F)c1C(=O)NC1CCCC1`, the “Percent Effect” value (30.3 µM, […]) is 3.755%.

Consider `CC(C)Oc1cccc(CNC(Cc2ccsc2)c2nccs2)c1.Cl` (centres undefined), for which the “Percent Effect” value (30.3 µM, […]) is recorded as -38.1%.

As to `COc1ccc(CNC(Cc2ccsc2)c2ccc(C)cn2)c(OC)c1` (centres undefined), under “30.3 µM, […]”, the “Percent Effect” value stood at 62.45%.

As to `COc1cccc(OC)c1CNC(Cc1ccsc1)c1ccc(C)cn1` (centres undefined), under “30.3 µM, […]”, the “Percent Effect” value was 99.68%.

For the molecule `COc1ccc(CNC(Cc2ccsc2)c2ncccc2C)cc1OC` (centres undefined), the “Percent Effect” value (30.3 µM, […]) worked out at 25.36%.

On to `Cc1cccnc1C(Cc1ccsc1)NCc1cnc(N(C)C)nc1` (centres undefined), for which, under “30.3 µM, […]”, the “Percent Effect” value amounted to 17.18%.

Turning to `COc1ccc(CNC(Cc2ccsc2)c2ccc(C)cn2)cc1OC.Cl` (centres undefined), the “Percent Effect” value (30.3 µM, […]) is 12%.
